Among the data in PubChem BioAssay (Tox21) are Potency, outcome and fluorescence, % of fluorescent control values, retold here.

The nature of test [1]: qHTS assay to test for compound auto fluorescence at 535 nm (green) in HEK293 cells (AID 720680). A general note: Quantitative high-throughput screening tests each substance at several concentrations.
Test [2] can be described thus: qHTS assay to test for compound auto fluorescence at 460 nm (blue) in HEK293 cell free culture (AID 720681). In a few lines: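 Blue fluorescence (Ex 405/Em 460 nm, triamterene-equivalent) was read immediately after pin transfer of compound or DMSO into medium (DMEM, 10% FBS) without cells.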
Test [3] can be described thus: qHTS assay to test for compound auto fluorescence at 535 nm (green) in HEK293 cell free culture (AID 720682). In a few lines:
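Compounds were pin-transferred into cell-free DMEM with 10% FBS, and green fluorescence was read at excitation 485 nm and emission 535 nm. Intensities were expressed as fluorescein-equivalent values.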

Test [4] can be described thus: qHTS assay to test for compound auto fluorescence at 590 nm (red) in HEK293 cell free culture (AID 720683). In a few lines: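 Red-channel autofluorescence of compounds in culture medium (DMEM, 10% FBS), no cells, measured at 540/590 nm. Rose Bengal sodium is the reference fluorophore for equivalence.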
Test [5] is described as follows: qHTS assay to test for compound auto fluorescence at 590 nm (red) in HepG2 cell free culture (AID 720684). In a few lines: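 Steps: dispense MEM/10% FBS medium, no cells; pin compound or DMSO vehicle; read red channel, Ex/Em 540/590 nm. Output given as Rose Bengal sodium equivalents.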
Test [6] is described as follows: qHTS assay to test for compound auto fluorescence at 460 nm (blue) in HepG2 cell free culture (AID 720685). The method, boiled down: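 Compound (23 nL) or DMSO pinned into cell-free MEM with 10% FBS; blue fluorescence read at 405/460 nm excitation/emission, expressed as auto-fluorescence equivalency to triamterene.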
The nature of test [7]: qHTS assay to test for compound auto fluorescence at 535 nm (green) in HepG2 cell free culture (AID 720686).
Test [8] is described as follows: qHTS assay to test for compound auto fluorescence at 460 nm (blue) in HepG2 cells (AID 720687). The method, boiled down:
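Blue-channel autofluorescence (Ex/Em 405/460 nm, triamterene-equivalent) was measured after 1 hr compound exposure at 37 C, 5% CO2. Cells were HepG2, plated overnight at 37 C in MEM plus 10% FBS.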

For test [9], the target named is Glucocorticoid receptor (Homo sapiens) (UniProt P04150). Nature of the test: qHTS assay to identify small molecule agonists of the glucocorticoid receptor (GR) signaling pathway (AID 720691; active = well fitted activation curve with a large enough effect in the signal ratio in the repeat runs, not every such curve was filed as active; the % refers to the signal ratio). The method, boiled down: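 Fluorescence intensity from LiveBLAzer B/G FRET substrate (2 h, room temperature) reports beta-lactamase expression driven by the glucocorticoid response element in GR-bla HeLa cells after 18 h compound exposure at 37 C.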
Chain of Glucocorticoid receptor (Homo sapiens) (P04150 whole entry, looked up): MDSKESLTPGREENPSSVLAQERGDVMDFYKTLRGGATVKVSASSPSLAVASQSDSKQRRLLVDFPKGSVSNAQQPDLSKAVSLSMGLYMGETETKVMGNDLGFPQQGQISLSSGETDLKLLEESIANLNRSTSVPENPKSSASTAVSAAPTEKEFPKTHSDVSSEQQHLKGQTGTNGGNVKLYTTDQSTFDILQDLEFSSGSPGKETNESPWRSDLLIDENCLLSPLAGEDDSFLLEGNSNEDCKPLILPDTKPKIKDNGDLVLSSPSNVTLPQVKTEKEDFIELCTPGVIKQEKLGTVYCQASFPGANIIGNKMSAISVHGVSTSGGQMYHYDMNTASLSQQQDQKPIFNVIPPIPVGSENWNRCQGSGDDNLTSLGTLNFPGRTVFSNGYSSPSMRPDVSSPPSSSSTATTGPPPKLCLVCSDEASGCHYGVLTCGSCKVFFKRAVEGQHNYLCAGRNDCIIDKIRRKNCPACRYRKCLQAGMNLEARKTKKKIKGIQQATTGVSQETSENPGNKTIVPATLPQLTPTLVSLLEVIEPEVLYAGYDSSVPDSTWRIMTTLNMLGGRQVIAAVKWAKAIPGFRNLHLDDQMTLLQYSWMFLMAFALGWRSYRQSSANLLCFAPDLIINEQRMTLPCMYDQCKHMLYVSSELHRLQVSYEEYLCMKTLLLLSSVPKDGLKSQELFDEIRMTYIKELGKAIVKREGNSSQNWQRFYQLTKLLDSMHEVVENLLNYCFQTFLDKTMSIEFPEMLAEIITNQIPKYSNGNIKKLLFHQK

For test [10] the target is unchanged. Nature of the test: qHTS assay to identify small molecule antagonists of the glucocorticoid receptor (GR) signaling pathway (AID 720692; active = well fitted inhibition curve with a large enough effect in the signal ratio in the repeat runs, not every such curve was filed as active; the % refers to the signal ratio). The method, boiled down:
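HeLa GR-bla cells; cmpd + dex 5 nM final, 18 h 37 C; LiveBLAzer B/G FRET substrate 2 h RT; fluorescence intensity read. Antagonist mode, qHTS.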

A short description of test [11]: qHTS assay to identify small molecule antagonists of the glucocorticoid receptor (GR) signaling pathway - cell viability counter screen (AID 720693). Note: nearly all actives have a fitted effect of over 55% in size.
A short description of test [12]: qHTS assay for identifying genotoxic compounds that show differential cytotoxicity against isogenic chicken DT40 cell lines with known DNA damage response pathways - wild type cell line (AID 743012). Note: nearly all actives have a fitted effect of over 60% in size. Note: potency is the fitted concentration of half-maximal effect. The method, boiled down: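 Wild type DT40, 300 cells/well, ~0.5 h settle at 37 C/5% CO2; compounds in DMSO added by pintool; 40 h at 37 C/5% CO2; CellTiter-Glo, 30 min RT; luminescence.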

Test [13] in a line: qHTS assay for identifying genotoxic compounds that show differential cytotoxicity against isogenic chicken DT40 cell lines with known DNA damage response pathways - Rad54/Ku70 mutant cell line (AID 743015). Note: nearly all actives have a fitted effect of over 60% in size. Note: potency is the fitted concentration of half-maximal effect.
The nature of test [14]: qHTS assay to identify small molecule antagonists of the androgen receptor (AR) signaling pathway - cell viability counter screen (AID 743033; note: nearly all actives have a fitted effect of over 45% in size; note: potency is the fitted concentration of half-maximal effect).
Test [15] is described as follows: qHTS assay to identify small molecule antagonists of the androgen receptor (AR) signaling pathway using the MDA cell line - cell viability counter screen (AID 743041; note: nearly all actives have a fitted effect of over 45% in size). The method, boiled down:
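Cells were plated at 3,000 per well and left 5 h. Compounds in DMSO were then pinned in, followed by R1881. After 16 h at 37C, CellTiter-Fluor fluorescence gave viability.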

A short description of test [16]: qHTS assay to identify small molecule antagonists of the thyroid receptor (TR) signaling pathway - cell viability counter screen (AID 743064). Note: nearly all actives have a fitted effect of over 50% in size. The method, boiled down: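 In-well cytotoxicity read by CellTiter-Fluor (30 min, 37 C) following 23.5 h exposure of GH3 cells bearing a TRE-luciferase sensor. Compounds were added alongside 1 nM (final) T3 to drive TR transactivation.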

Test [17] can be described thus: qHTS assay to identify small molecule antagonists of the thyroid receptor (TR) signaling pathway (AID 743065). Note: series mostly up to about 70 µM; nearly all actives have a fitted effect of over 55% in size. In a few lines:
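Antagonism measured as loss of luciferase signal in GH3 cells stably carrying a TRE-luciferase reporter, co-treated with compound and T3 (1 nM final) for 23.5 h at 37 C. Viability was read in the same well by CellTiter-Fluor.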

Test [18] is described as follows: qHTS assay for identifying genotoxic compounds that show differential cytotoxicity against isogenic chicken DT40 cell lines with known DNA damage response pathways - Rev3 mutant cell line (AID 743014). Note: nearly all actives have a fitted effect of over 55% in size. Note: potency is the fitted concentration of half-maximal effect.
Test [19] concerns the target Androgen receptor (Homo sapiens) (UniProt P10275). In words: qHTS assay to identify small molecule agonists of the androgen receptor (AR) signaling pathway (AID 743036; active = well fitted activation curve with a large enough effect in the signal ratio in the repeat runs, with a control signal flat, not every such curve was filed as active; the % refers to the signal ratio). In a few lines: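 Activation was read as beta-lactamase FRET signal from LiveBLAzer B/G substrate, added for 2 h at room temperature. Before that, GeneBLAzer AR-UAS-bla GripTite (HEK293) cells had 16 h compound exposure at 37C.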

For test [20] the target is unchanged. Nature of the test: qHTS assay to identify small molecule antagonists of the androgen receptor (AR) signaling pathway using the MDA cell line (AID 743042; note: nearly all actives have a fitted effect of over 55% in size). In a few lines: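 Antagonist mode: compounds plus R1881 agonist added to MDA-kb2 AR-luc cells, incubated 16 h at 37C. Luciferase reporter luminescence quantified, with multiplexed CellTiter-Fluor readout for cell viability.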

“And” between values parts separate entries of the source, which are not always exact repeats. Equal values may be shown once. Records with an inconclusive call do not appear. Some compounds were tested as several samples or in several runs, with calls that do not always agree. The source made the active and inactive calls. Unless noted, calls come from the whole dose curve; as a rule, active = well fitted curve in the direction sought with a large enough effect in the repeat runs; inconclusive = weak or mixed curves; inactive = no such curve, though single readings can be large; an effect the other way counts as inactive or inconclusive.
% is set by controls: 0 for no effect and ±100 for the full control effect.

Chain of Androgen receptor (Homo sapiens) (P10275 whole entry, looked up): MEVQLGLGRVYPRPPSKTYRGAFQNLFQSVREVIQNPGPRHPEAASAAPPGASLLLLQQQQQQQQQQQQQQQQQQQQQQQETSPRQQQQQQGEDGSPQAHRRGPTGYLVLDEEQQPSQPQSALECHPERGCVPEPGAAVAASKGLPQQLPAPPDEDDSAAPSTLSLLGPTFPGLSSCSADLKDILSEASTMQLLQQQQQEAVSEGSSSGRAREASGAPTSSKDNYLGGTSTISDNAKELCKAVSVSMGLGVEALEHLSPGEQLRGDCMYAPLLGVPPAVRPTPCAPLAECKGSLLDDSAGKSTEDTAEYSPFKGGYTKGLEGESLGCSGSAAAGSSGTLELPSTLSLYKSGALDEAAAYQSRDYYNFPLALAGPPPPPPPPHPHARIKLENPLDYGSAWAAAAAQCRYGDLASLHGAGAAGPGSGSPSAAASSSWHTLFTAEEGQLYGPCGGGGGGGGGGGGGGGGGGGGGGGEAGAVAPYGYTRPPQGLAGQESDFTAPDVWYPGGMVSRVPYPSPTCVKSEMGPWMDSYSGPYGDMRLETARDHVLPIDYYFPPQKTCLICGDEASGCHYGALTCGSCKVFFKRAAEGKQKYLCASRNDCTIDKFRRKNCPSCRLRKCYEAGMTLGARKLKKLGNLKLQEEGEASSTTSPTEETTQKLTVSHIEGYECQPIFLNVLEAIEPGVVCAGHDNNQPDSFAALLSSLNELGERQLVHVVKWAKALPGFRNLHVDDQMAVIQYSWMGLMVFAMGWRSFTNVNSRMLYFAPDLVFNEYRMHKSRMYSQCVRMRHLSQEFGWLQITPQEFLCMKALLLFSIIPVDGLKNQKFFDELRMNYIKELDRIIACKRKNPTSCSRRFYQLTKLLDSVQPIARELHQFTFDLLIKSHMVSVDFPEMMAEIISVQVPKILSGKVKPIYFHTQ

As for `c1cc(-c2ccncc2)ccn1`, the Potency result in test [1], in test [3], in [4], in test [5], in test [7] and in [9] was “inactive” throughout. Also, the Potency entry in test [10], in test [11], in [12], in test [13], in test [14] and in [15] was “inactive” each time. For the same molecule, the Potency entry in test [16] and in [17] was “inactive” each time. Further, the result in test [2], in test [6] and in [8] was inactive.

Regarding `S=C(NC1CCCCC1)NC1CCCCC1`, the Potency entry in test [1], in [3], in [4], in test [5], in test [7] and in test [9] was “inactive” each time. The Potency entry in [10], in [11], in [12], in test [15], in test [16] and in test [17] was “inactive” in each case. For the same molecule, the call in [2], in test [6] and in test [8] was inactive. The Potency result in test [18] is “inactive and 61.1 µM (active)”; in [13] it was “inactive and 61.1 µM (active)”; in test [14], 19.1 µM (active).

As to `CCOCCOCCO`, the Potency result in [1], in test [3], in [4], in test [5], in [7] and in [9] was “inactive” each time. Besides, the Potency entry in test [10], in [11], in test [12], in test [13], in test [14] and in test [15] was “inactive” in each case. For the same molecule, the Potency result in test [20], in [16] and in [17] was “inactive” in each case. Besides, the molecule was called inactive in test [2], in test [6], in test [8] and in test [19].

`CC(C)OB(OC(C)C)OC(C)C`: the Potency entry in test [1], in test [3], in [4], in test [5], in test [7] and in test [9] was “inactive” in each case. Also, the Potency entry in [10], in test [11], in [12], in test [18], in test [13] and in test [14] was “inactive” each time. The Potency result in test [15], in test [16] and in [17] was “inactive” in each case. Moreover, the molecule was called inactive in test [2], in test [6] and in test [8].

In the case of `CCCCC(CC)COCC1CO1` (configuration not stated), the Potency result in [1], in test [3], in test [4], in test [5], in test [7] and in [9] was “inactive” in each case. Also, the Potency entry in test [10], in test [11], in test [12], in test [18], in test [13] and in test [14] was “inactive” each time. Moreover, the Potency result in [15] and in test [17] was “inactive” throughout. In addition, the call in test [2], in [6] and in test [8] was inactive.

Consider `OC(CCl)CCl`, for which the Potency result in test [1], in test [3], in test [4], in test [5], in [7] and in [9] was “inactive” throughout. The Potency result in [10], in test [11], in test [12], in [18], in [13] and in test [14] was “inactive” each time. Also, the Potency entry in test [15], in [16] and in [17] was “inactive” throughout. Also, the molecule was classed as inactive in test [2], in [6] and in [8].

On to `CCCCNS(=O)(=O)c1ccccc1`, for which the Potency result in test [1], in test [3], in test [4], in test [5], in [7] and in test [9] was “inactive” each time. In addition, the Potency entry in test [10], in test [11], in test [12], in test [18], in [13] and in test [14] was “inactive” each time. In addition, the Potency result in test [15] and in [16] was “inactive” in each case. Further, the molecule was classed as inactive in [2], in test [6] and in [8].

With `c1ccc2c(c1)Oc1ccccc1S2`, the Potency result in test [1], in [3], in [4], in test [5], in test [7] and in [9] was “inactive” throughout. Further, the Potency result in test [10], in test [11], in test [12], in test [18], in test [13] and in [14] was “inactive” each time. Moreover, the Potency result in test [15], in [16] and in [17] was “inactive” in each case. The molecule was called inactive in [2], in test [6] and in test [8].

In the case of `Cc1cccc(N(C)C(=S)Oc2ccc3ccccc3c2)c1`, the Potency result in test [1], in test [3], in test [4], in test [5], in test [7] and in [9] was “inactive” each time. Besides, the Potency result in test [10], in test [11], in [14], in test [15] and in test [16] was “inactive” in each case. Moreover, the molecule was classed as inactive in [2] and in [8]. Also, the fluorescence, % of fluorescent control in test [6] is -0.0096% [at 18.6 µM] (inactive). Moreover, the Potency result is “inactive and 30.6 µM (active)” in test [12]; “inactive and 30.6 µM (active)” in [13].

Consider `COc1c(Cl)c(Cl)c(Cl)c(Cl)c1Cl`, for which the Potency entry in test [1], in test [3], in test [4], in [5], in test [7] and in [9] was “inactive” throughout. In addition, the Potency entry in [10], in test [11], in [12], in test [18], in [13] and in test [14] was “inactive” throughout. Further, the Potency result in test [15], in test [16] and in test [17] was “inactive” in each case. For the same molecule, the call in test [2], in [6] and in test [8] was inactive.

Consider `O=Cc1ccccc1O`, for which the Potency result in [1], in test [3], in [4], in test [5], in [7] and in [9] was “inactive” throughout. Moreover, the Potency entry in [10], in [11], in test [12], in test [18], in test [13] and in test [14] was “inactive” throughout. Also, the Potency entry in [15], in [16] and in test [17] was “inactive” each time. Further, the result in [2], in test [6] and in test [8] was inactive.

On to `C=CC(C)(CCC=C(C)C)OC(C)=O` (configuration not stated), for which the Potency entry in test [1], in test [3], in test [4], in test [5], in test [7] and in test [9] was “inactive” each time. Moreover, the Potency result in test [10], in test [11], in [12], in test [13], in test [14] and in [15] was “inactive” each time. Also, in test [16], the Potency entry was “inactive”. Moreover, the result in test [2], in test [6] and in test [8] was inactive. Besides, the Potency entry in [18] is “inactive and 54.5 µM (active)”.

Take `O=S(=O)(O)c1ccc(O)cc1`: the Potency result in test [1], in [3], in test [4], in test [5], in test [7] and in [9] was “inactive” in each case. In addition, the Potency result in [10], in [11], in test [12], in test [13], in test [14] and in test [15] was “inactive” throughout. The Potency result in test [16] is “inactive”. For the same molecule, the result in test [2], in test [6] and in [8] was inactive.
